Several values for one entry are separate records, joined by “and”; a condition that tells them apart may be missing. Equal values may be shown once. Compounds without any hit were thinned out: in the full panel of roughly 79,000, 15% have a hit. A structure can be active in one record and inactive in another. Activity calls are given as the source filed them. Rule as the data show it: active = growth inhibition above about 70%; inactive = the rest.
How the values were obtained:
[1] = NCI Yeast Anticancer Drug Screen. Data for the rad52 strain (AID 147);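 also: 0% = growth of vehicle-treated control cultures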; conditions: S. cerevisiae rad52 mutant growth inhibition, stronger effect = higher value
Summary of the method: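 DNA repair-defective yeast; compound exposure; growth scored against vehicle controls.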

[2] = NCI Yeast Anticancer Drug Screen. Data for the wt1 strain (AID 149);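 also: 0% = growth of vehicle-treated wt1 cultures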; conditions: S. cerevisiae wt1 strain (SPY 50644) growth inhibition, stronger effect = higher value
Summary of the method: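 Vehicle-normalised growth inhibition; strain wt1; compound exposure.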

[3] = NCI Yeast Anticancer Drug Screen. Data for the rad50EPP+ strain (AID 151);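 also: 0% = growth of vehicle-treated control cultures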; conditions: S. cerevisiae rad50 mutant strain, stronger effect = higher value
Summary of the method: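 rad50EPP+ yeast treated with test compounds. Readout: growth vs vehicle control.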

[4] = NCI Yeast Anticancer Drug Screen. Data for the mgt1 strain (AID 153); conditions: S. cerevisiae mgt1 mutant growth inhibition, stronger effect = higher value
Summary of the method: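 Growth inhibition relative to vehicle controls was scored for the mgt1 yeast strain after compound exposure.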

[5] = NCI Yeast Anticancer Drug Screen. Data for the rad50 strain (AID 155);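 also: 0% = growth of vehicle-only cultures of the same strain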; conditions: S. cerevisiae rad50 strain growth inhibition, stronger effect = higher value
Summary of the method: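 A DNA repair-deficient yeast mutant serves as the test organism; compound-induced growth inhibition is calculated against vehicle-treated cells.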

[6] = NCI Yeast Anticancer Drug Screen. Data for the mec2-1 strain (AID 157); conditions: S. cerevisiae mec2-1 strain, stronger effect = higher value
Summary of the method: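 Growth inhibition is read against vehicle-treated controls after compound exposure of the mec2-1 yeast strain, which is defective in DNA damage repair or cell cycle control.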

[7] = NCI Yeast Anticancer Drug Screen. Data for the rad14 strain (AID 159);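 also: 0% = growth of vehicle-treated control cultures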; conditions: S. cerevisiae rad14 strain growth inhibition, stronger effect = higher value
Summary of the method: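 Vehicle-treated cultures served as the baseline for growth inhibition of a DNA repair-mutant yeast strain exposed to each compound.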

[8] = NCI Yeast Anticancer Drug Screen. Data for the sgs1 mgt1 strain (AID 161);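 also: 0% = growth of cultures given vehicle only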; conditions: S. cerevisiae sgs1 mgt1 strain, stronger effect = higher value
Summary of the method: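 Compounds are added to genetically altered yeast, and growth is compared with cultures given vehicle alone to give percent inhibition.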

[9] = NCI Yeast Anticancer Drug Screen. Data for the CLN2oe strain (AID 163);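 also: 0% = growth of vehicle-only control cultures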; conditions: S. cerevisiae CLN2oe strain, stronger effect = higher value
Summary of the method: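 Compound-treated yeast; growth vs vehicle ctrl = % inhibition. Genetically altered strain (cell-cycle control).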

[10] = NCI Yeast Anticancer Drug Screen. Data for the bub3 strain (AID 167); conditions: S. cerevisiae bub3 mutant strain, stronger effect = higher value
Summary of the method: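 Inhibition values come from growth of compound-treated mutant yeast normalised to vehicle-treated controls.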

[11] = NCI Yeast Anticancer Drug Screen. Data for the wt2 strain (AID 169);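 also: 0% = growth of vehicle-treated yeast cultures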; conditions: S. cerevisiae wt2 strain growth inhibition, stronger effect = higher value
Summary of the method: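 Compound exposure of yeast; growth compared with vehicle controls; inhibition reported.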

[12] = NCI Yeast Anticancer Drug Screen. Data for the mlh1 strain (AID 171);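 also: 0% = growth of vehicle-treated control cultures of the same strain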; conditions: S. cerevisiae mlh1 strain growth inhibition, stronger effect = higher value
Summary of the method: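 Compounds are applied to a genetically altered yeast strain, and its growth is compared with that of vehicle-treated cultures to give percent inhibition.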

[13] = NCI Yeast Anticancer Drug Screen. Data for the sgs1 strain (AID 173);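 also: 0% = growth of vehicle-only control cultures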; conditions: S. cerevisiae sgs1 mutant, stronger effect = higher value
Summary of the method: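 Compounds applied to genetically altered yeast; growth compared with vehicle-treated cultures to give % inhibition.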

[14] = NCI Yeast Anticancer Drug Screen. Data for the mlh1 rad18 strain (AID 175); conditions: S. cerevisiae mlh1 rad18 strain growth inhibition, stronger effect = higher value
Summary of the method: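 Cells of a genetically altered yeast strain, deficient in DNA damage repair, were treated with compound. Their growth was then compared with that of vehicle-treated cultures to give inhibition.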

[15] = NCI Yeast Anticancer Drug Screen. Data for the rad18 strain (AID 177); conditions: S. cerevisiae rad18 mutant growth inhibition, stronger effect = higher value
Summary of the method: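 Compounds are applied to a repair-deficient yeast strain, and growth is compared with that of vehicle-treated cultures to give percent inhibition.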

[16] = at 5.0 µM (retest, dose inferred, filed as 0.5)
[17] = at 50.0 µM (retest, dose inferred, filed as 5.0)

Measured: growth inhibition

O=C1Nc2ccccc2/C1=C/c1ccccc1
66.6% (inactive) and 97.2% (active): [6]; at 50.0 µM
63.5% (inactive) and 96.8% (active): [14]; at 50.0 µM
57.1% (inactive) and 96.2% (active): [8]; at 50.0 µM
15.8% (inactive) and 98% (active): [10]; at 50.0 µM
active: [1]; at 100.0 µM 80% | [4]; at 100.0 µM 71% | [5]; at 50.0 µM 81.6% and 98% | [5]; at 100.0 µM 82% | [7]; at 100.0 µM 73% | [11]; at 100.0 µM 88% | [12]; at 100.0 µM 81% | [13]; at 100.0 µM 84% | [15]; at 100.0 µM 86%
inactive: [1]; at 1.2 µM -2% | [1]; at 3.7 µM -1% | [1]; at 11.0 µM 7% | [1]; at 33.0 µM 37% | [2]; at 1.2 µM -1% | [2]; at 3.7 µM -2% | [2]; at 11.0 µM 0% | [2]; at 33.0 µM 6% | [2]; at 100.0 µM 34% | [3]; at 1.2 µM 0% | [3]; at 3.7 µM 1% | [3]; at 11.0 µM 10% | [3]; at 33.0 µM 35% | [3]; at 100.0 µM 53% | [4]; at 1.2 µM -6% | [4]; at 3.7 µM -22% | [4]; at 11.0 µM -8% | [4]; at 33.0 µM 17% | [5]; at 1.2 µM -3% | [5]; at 3.7 µM 1% | [5]; [16] -113% and -24% | [5]; at 11.0 µM 3% | [5]; at 33.0 µM 39% | [5]; [17] -9% and 10% | [6]; at 1.2 µM -3% | [6]; at 3.7 µM -5% | [6]; [16] -53% and -11% | [6]; at 11.0 µM -8% | [6]; at 33.0 µM 4% | [6]; [17] -56% and 30% | [6]; at 100.0 µM 51% | [7]; at 1.2 µM -4% | [7]; at 3.7 µM 6% | [7]; at 11.0 µM -2% | [7]; at 33.0 µM 14% | [8]; [16] -69% and -10% | [8]; [17] -52% and 29% | [9]; at 1.2 µM -9% | [9]; at 3.7 µM -9% | [9]; at 11.0 µM -12% | [9]; at 33.0 µM -1% | [9]; at 100.0 µM 17% | [10]; at 1.2 µM -9% | [10]; at 3.7 µM -14% | [10]; [16] -46% and -21% | [10]; at 11.0 µM -5% | [10]; at 33.0 µM 9% | [10]; [17] -62% and 22% | [10]; at 100.0 µM 51% | [11]; at 1.2 µM -3% | [11]; at 3.7 µM -3% | [11]; at 11.0 µM 2% | [11]; at 33.0 µM 35% | [12]; at 1.2 µM -5% | [12]; at 3.7 µM 10% | [12]; at 11.0 µM -5% | [12]; at 33.0 µM 30% | [13]; at 1.2 µM 0% | [13]; at 3.7 µM 2% | [13]; at 11.0 µM 10% | [13]; at 33.0 µM 47% | [14]; [16] -122% and -22% | [14]; [17] -79% and 51% | [15]; at 1.2 µM 0% | [15]; at 3.7 µM -1% | [15]; at 11.0 µM 8% | [15]; at 33.0 µM 52%

Reference: PubChem BioAssay (NCI)
